Screens deposited in PubChem by several laboratories.
Only some compounds are listed: those with a hit (about 3.8% of all), similar ones and a draw of the others.
HSF1 inhib: HSF1 inhibition | hit rate 0.77% among 300,000 | AID 2098 | activity change, negative = inhibition, % at 7.5 µM (by protocol) | NIH3T3-HGL HSE-luciferase, MG132-induced, luminescence 8 h; stronger effect = lower value;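 active = more than half of replicate wells show activity change below -50%, luminescence cut by over half; inconclusive = some wells, but at most half, below -50%; inactive = no replicate well below -50%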;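 also: luciferase reports HSF-1 transcriptional activity via heat shock element; 0% = median of DMSO wells and -100% = zero luminescence signal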
NALP1 yeast inh: NALP1 inhibition | inhibition, % at 10 µM | hit rate 0.61% among 280,000 | AID 2071 | S. cerevisiae NALP1/ASC/caspase-1 growth, X-gal OD620, 72 h; in the data active = inhibition mostly above about 24%, no sharp cut-off; inactive = mostly below about 32%
HSP90 inh: blocks HSP90-mediated luciferase refolding in reticulocyte lysate | hit rate 0.91% among 290,000 | inhibition, % at 5.6 µM | Rabbit reticulocyte lysate, luciferase refolding luminescence, 3 h;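 active = inhibition above the screen-wide mean plus 3 SD, computed separately per campaign, cut at about 16% in these data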;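 also: 0% = DMSO wells and 100% = 60 µM geldanamycin wells; inhibitors lower the luminescence because luciferase stays unfolded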
Hsp70 activator: switches on Hsp70 transcription | activation, % at 10 µM | hit rate 0.04% among 200,000 | HeLa Hsp70 promoter luciferase reporter, luminescence; scaled: vehicle 0, proteasome-inhibitor control 100%;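 active = activation above the mean across all tested compounds plus 3 SD, cutoff set per campaign, cut at about 5.5% in these data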;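 also: 100% = MG132 at 30 µM as the positive control and 0% = DMSO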
HSF-1 act: increases HSF-1 driven luciferase reporter signal; hit rate 1.7% among 300,000; AID 504408; activation, % at 9 µM; NIH3T3-HGL HSF-1 luciferase reporter, MG132, 8 h; 100% = twice DMSO control signal;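 active = mean replicate activation of at least 50% with a set share of replicates each reaching 50%; inconclusive = only one of those two conditions met; inactive = mean below 50% and too few replicates reaching it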;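 also: 0% = median of the neutral control wells and 100% = twice that signal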
pCIP destab: compounds decreasing mouse p/CIP protein stability; Q05BA5; F442A p/CIP-EGFP cells, EGFP fluorescence, 16 h; hit rate 0.01% among 290,000; AID 1984; decrease of EGFP signal, % at 10 µM;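 active = EGFP signal decrease of at least 30% at 10 µM or well 3 SD below plate mean, unless failing retest; inactive = the rest, including hits failing retest or dose response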
HSP90 inh confirm: confirmation of HSP90 inhibitors | shares compounds with HSP90 inh | rabbit reticulocyte lysate, luciferase refolding luminescence, 3 h | inhibition, % at 5.9 µM | hit rate 64% among 2,300 | AID 1846; in the data active = inhibition above about 18%;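 also: 0% = vehicle wells and 100% = reference inhibitor wells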
FLuc counter: firefly luciferase inhibition, HSP90 counter-screen; shares compounds with HSP90 inh; inhibition, % at 5.9 µM; hit rate 48% among 2,300; purified native firefly luciferase, luminescence;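 active = inhibition above the mean inhibition of all tested sample wells plus 3 SD, cut at about 10% in these data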;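 also: 0% = DMSO with luciferase and 100% = wells lacking luciferase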
Target sequence (P08659 whole entry, looked up): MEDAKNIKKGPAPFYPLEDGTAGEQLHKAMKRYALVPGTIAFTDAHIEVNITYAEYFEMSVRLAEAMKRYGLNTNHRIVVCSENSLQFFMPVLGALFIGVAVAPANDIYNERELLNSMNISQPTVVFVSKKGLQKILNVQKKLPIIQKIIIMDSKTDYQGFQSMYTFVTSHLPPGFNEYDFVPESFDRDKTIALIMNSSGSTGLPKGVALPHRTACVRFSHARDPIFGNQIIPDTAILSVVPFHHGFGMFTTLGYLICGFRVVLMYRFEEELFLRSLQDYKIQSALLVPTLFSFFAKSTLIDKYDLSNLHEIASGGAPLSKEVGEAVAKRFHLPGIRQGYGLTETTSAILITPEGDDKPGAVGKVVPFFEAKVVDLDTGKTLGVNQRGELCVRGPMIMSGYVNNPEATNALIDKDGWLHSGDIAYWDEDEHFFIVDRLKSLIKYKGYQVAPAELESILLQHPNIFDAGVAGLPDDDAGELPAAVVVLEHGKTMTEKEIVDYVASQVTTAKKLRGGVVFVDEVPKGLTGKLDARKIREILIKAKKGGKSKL
* marks the source's active call; other numbers are inactive results; ? = inconclusive; . = no result shown.

SMILES	HSF1 inhib	NALP1 yeast inh	HSP90 inh	Hsp70 activator	HSF-1 act	pCIP destab	HSP90 inh confirm	FLuc counter
Cc1ccc(C=Nc2ccccc2C(=O)Nc2ccccc2)cc1	0.1	34.4	-3.0	-0.3	6.4	1.3	.	.
COc1ccc(N(CC(=O)N2CCOCC2)S(C)(=O)=O)c(OC)c1	0.1	3.3	-2.4	.	-0.1	-13.2	.	.
Cc1cccc(N2C(=O)C3CCCN3C2=S)c1 (configuration not stated)	3.2	16.5	-4.4	.	-0.1	6.6	.	.
O=C1N=C(N2CCCC2)S/C1=C\C=C\c1ccccc1	-75.7*	13.9	36.4*	.	-79.5	-18.8	55.9*	53.9*
CCc1ccc2nc(N(CCN(C)C)C(=O)c3ccc4ncsc4c3)sc2c1	5.5	12.4	27.9*	.	0.4	-5.1	22.9*	19.2*
Nc1cc(=O)[nH]c(SCC(=O)NNC(=O)Cc2ccccc2)n1	-6.9	-10.7	23.5*	0.2	-15.0	15.0	2.9	-0.1
O=[N+]([O-])/C(=C\Nc1ccccc1)S(=O)(=O)c1ccccc1	-3.3	3.0	18.1*	-0.2	-8.5	7.7	3.4	-2.8
CC(C)(C)C(=O)N1CCc2cc(-c3csc(N)n3)ccc21	?	6.8	56.6*	-0.1	-51.2	0.9	75.5*	69.9*
C#CCN(C(=O)c1ccc(OC2CCN(Cc3ccccn3)CC2)cc1)C1CCCCC1	-4.4	-7.1	-3.8	.	-7.6	6.7	.	.
CC(Sc1nnc(NC2CCCCC2)s1)C(=O)N1CCOCC1 (configuration not stated)	1.6	.	.	.	-14.4	.	.	.
CCc1ccc(C(=O)Nc2nc(C)cs2)s1	-3.1	20.9	42.9*	.	17.4	-29.6	56.0*	51.5*
COc1ccc(-c2cn3cc(C)ccc3n2)cc1F	23.9	4.7	47.6*	-0.4	59.2*	-6.1	62.9*	58.5*
COc1ccc(-c2cc(C(=O)N3CCCC3)no2)cc1	-1.4	8.6	38.8*	.	24.2	-4.4	57.1*	42.2*
COc1ccccc1C(NC(C)=O)c1cc(Cl)c2cccnc2c1O (configuration not stated)	-45.9	20.8	23.7*	.	-46.1	-11.6	14.4	-11.4
CC1Sc2ccc(C(=O)Nc3ccccc3OC(F)F)cc2NC1=O (configuration not stated)	15.5	.	.	.	15.0	.	.	.
Cc1nc2c(-c3ccc(Cl)cc3)cnn2c(N)c1-c1ccc(F)cc1	-74.4*	-0.6	68.9*	.	-76.8	-4.1	67.3*	68.3*
Cc1cc(SCC(=O)c2ccc(O)c(O)c2)n2nc(C)c(-c3ccccc3)c2n1	9.5	.	-10.6	.	-1.4	0.9	.	.
CCc1noc(C)c1C(=O)Nc1nc(-c2ccc(Cl)cc2Cl)cs1	4.9	14.7	-2.5	-0.4	12.2	-7.5	.	.
O=C(Nc1ccc(C(=O)N2CCCCC2)cc1)c1ccccc1Br	-4.8	-4.3	1.9	.	-15.5	-11.9	.	.
CCOC(=O)CNC(=O)c1sc(NC(=O)c2cccc(F)c2)nc1C	4.1	34.3	32.0*	-0.2	-4.8	-7.5	31.5*	-23.3
COc1cccc(N/C=C/C(=O)c2ccc(C)cc2)c1	3.4	-3.5	19.5*	.	9.7	-6.3	34.5*	27.8*
Cc1cc(C)c2nc(N3CCC(C(=O)NCCCN4CC(C)CC(C)C4)CC3)sc2c1 (configuration not stated)	-31.2	7.1	30.7*	0.2	-37.5	-8.2	40.1*	6.4
CCOc1ccc(C(=O)O/N=C(\N)c2ccccn2)cc1	-79.6*	21.7	82.3*	.	-83.5	1.5	81.7*	91.2*
Cc1csc2nc(CSc3nncn3-c3ccccc3)c(Br)n12	-5.8	-0.4	2.5	0.5	-13.2	-5.0	.	.
CC1(C)CC[C@]2(C(=O)O)[C@H](O)C[C@]3(C)C(=CCC4[C@@]5(C)C[C@H](O)[C@H](O)[C@@](C)(CO)C5CC[C@]43C)[C@@H]2C1 (some centres not stated)	-1.7	.	.	.	-2.4	.	.	.
SMILES	HSF1 inhib	NALP1 yeast inh	HSP90 inh	Hsp70 activator	HSF-1 act	pCIP destab	HSP90 inh confirm	FLuc counter
CCN(C(=O)CCCCC(=O)N(CC)c1ccccc1)c1ccccc1	0.9	.	.	.	13.0	.	.	.
CC(C)(C)n1ncc2c(=O)n(CC(=O)OCc3ccccc3)cnc21	-73.4*	17.9	83.5*	0.1	-74.3	-14.4	91.3*	89.4*
CCOC(=O)c1sc(NC(=O)Nc2ccccc2F)nc1C	-73.8*	24.3	37.3*	-0.4	-79.6	-4.4	75.7*	70.8*
Cc1ccc(C(=O)Nc2ncc(C)s2)s1	29.7	11.7	28.6*	.	69.8*	7.1	50.0*	39.9*
CC1Cc2cc(/C(O)=C3/C(=O)C(=O)N(Cc4ccco4)C3c3cccs3)ccc2O1 (configuration not stated)	-42.3	6.2	36.2*	0.0	-45.4	-3.8	0.9	0.7
CO/N=C\Cc1oc(=O)c(NC(=O)c2ccccc2)cc1C(=O)OC	3.1	5.3	1.0	-0.5	-3.1	-9.6	.	.
COc1ccc(NC(=O)c2ccccn2)cc1	-19.1	-17.6	35.0*	-0.3	4.2	-6.3	64.2*	46.7*
O=C(CN1C(=O)CCC1=O)Nc1cccc2c1C(=O)NC2=O	-8.1	-0.7	21.4*	-0.5	7.4	5.2	2.6	-2.8
Cc1nc(-c2ccc([N+](=O)[O-])cc2)sc1C(=O)O	5.9	2.0	18.0*	0.3	-2.7	7.1	17.9*	-17.9
CN(C)C=NC(=O)c1cn(-c2ccc(F)cc2)c(=O)c2ccccc12	-7.0	-0.9	-0.3	0.2	0.7	10.7	.	.
Cc1nn(CC(=O)Nc2ccccc2C(F)(F)F)c(=O)c2cccn12	2.4	11.0	1.1	.	11.3	8.7	.	.
COc1ccc(NS(=O)(=O)c2cc(NC(=O)/C=C/c3ccccc3OC)ccc2N2CCCCC2)cc1	-6.7	22.0	3.1	-0.3	-4.9	2.5	.	.
CCC(C)(C)n1nnnc1CN1CCN(c2ccc(OC)cc2)CC1	2.5	6.4	-0.3	-0.1	24.0	0.4	.	.
CN(C(=O)C1CCCO1)C1CCS(=O)(=O)C1 (configuration not stated)	-1.5	.	.	.	-1.7	.	.	.
Cc1ccc(C(=O)O/N=C(\N)c2ccccn2)cc1C	-73.9*	13.4	61.4*	.	-78.5	-6.5	71.4*	84.5*
Cc1c(CCOC(=O)C23CC4(C)CC(C)(CC(C)(C4)C2)C3)sc[n+]1CC(=O)c1ccccc1	7.7	17.3	2.5	-0.1	12.6	-8.1	.	.
CC(=O)Nc1cccc(-c2cc(-c3c(Cl)cccc3Cl)no2)c1	15.0	.	18.9*	.	23.8	-8.0	-9.0	-12.1
CCC(=O)N(C)/C=C1\Sc2ccccc2C1=O	-5.0	-0.8	26.1*	-0.1	-11.1	-3.5	-9.9	-25.1
Nc1nnc(SCc2cn3cc(Cl)ccc3n2)s1	-2.8	8.3	-0.1	-0.1	22.1	-9.3	.	.
CC1Cc2cc(/C(O)=C3/C(=O)C(=O)N(CCCn4ccnc4)C3c3ccco3)ccc2O1 (configuration not stated)	.	-0.8	41.7*	0.2	.	-4.5	40.3*	39.0*
